Test results published in PubChem BioAssay (Tox21).
Several values for one entry are separate records, joined by “and”; a condition that tells them apart may be missing. Equal values may be shown once. Inconclusive results are not listed. Activity calls are given as the source filed them. Unless noted, calls follow the shape of the dose curve; as a rule, active = well fitted curve in the direction sought with a large enough effect in the repeat runs; inconclusive = weak or mixed curves; inactive = no such curve, though single readings can be large; an effect the other way counts as inactive or inconclusive.

Key:
[1] = qHTS assay for small molecules that induce genotoxicity in human embryonic kidney cells expressing luciferase-tagged ATAD5 (AID 651632); conditions: HEK293T ATAD5-luciferase induction, 16 h; series mostly up to 83.3 µM; also: nearly all actives have a fitted effect of over 15% in size; also: potency is read from the fitted curve at half-maximal effect
How it was run: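 HEK293T cells carrying luciferase-tagged ATAD5 were given compound or DMSO vehicle and incubated 16 hr at 37C, 5% CO2. Luciferase activity was read after 30 min at room temperature with Amplite; a rise signals genotoxic stress.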

[2] = qHTS assay for small molecule agonists of the p53 signaling pathway - cell viability (AID 651633; calls by dose curve; also: nearly all actives have a fitted effect of over 30% in size; also: potency is read from the fitted curve at half-maximal effect); conditions: p53RE-bla HCT-116 viability, ATP luminescence, 16 h; series mostly up to 83.3 µM
How it was run: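 p53RE-bla cells were treated with compound for 16 hours at 37 C. Cytotoxicity was then measured as CellTiter-Glo luminescence after 30 min at room temperature.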

[3] = qHTS assay for small molecules that induce genotoxicity in human embryonic kidney cells expressing luciferase-tagged ATAD5 - cell viability (AID 651634; calls by dose curve; also: nearly all actives have a fitted effect of over 25% in size); conditions: HEK293T ATAD5-luc cells viability, CellTiter-Fluor, 15.5 h; series mostly up to 83.3 µM
How it was run: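 HEK293T cells carrying luciferase-tagged ATAD5, 2,000 cells/well, exposed to compound for 15.5 hr at 37C. Viability read as live-cell protease activity by CellTiter-Fluor fluorescence after 30 min at 37C.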

[4] = qHTS assay for small molecule disruptors of the mitochondrial membrane potential - cell viability (AID 720634; calls by dose curve;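 also: human HepG2 liver cancer cells; nearly all actives have a fitted effect of over 20% in size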); conditions: HepG2 viability, ATP luminescence (CellTiter-Glo), 1 h; series mostly up to 83.2 µM
How it was run: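 HepG2 cells, 2,000 per well, attached overnight, then treated 1 hr at 37 C, 5% CO2. Viability read as ATP by CellTiter-Glo luminescence after 30 min at room temperature. Read in the same wells as the m-MPI membrane-potential dye assay.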

[5] = qHTS assay for small molecule disruptors of the mitochondrial membrane potential (AID 720635); conditions: HepG2 mitochondrial membrane potential, Mito-MPS dye ratio; series mostly up to 83.2 µM; also: potency is read from the fitted curve at half-maximal effect
How it was run: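 HepG2 cells exposed to compound 1 hr at 37C, then Mito-MPS dye 30 min. Ratio read of aggregate (540/590 nm) versus monomer (490/535 nm) fluorescence.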

[6] = qHTS assay to test for compound auto fluorescence at 590 nm (red) in HepG2 cells (AID 720674); conditions: HepG2 autofluorescence, red 540/590 nm, 1 h; series mostly up to 91.3 µM
How it was run: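 HepG2 cells, 2,000 per well in MEM with 10% FBS, attached overnight at 37 C, then got 23 nL compound or DMSO. After 1 hr at 37 C, 5% CO2, red fluorescence was read at 540/590 nm against Rose Bengal sodium as reference.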

[7] = qHTS assay to test for compound auto fluorescence at 535 nm (green) in HepG2 cells (AID 720675); conditions: green autofluorescence 485/535 nm, 1 h; series mostly up to 91.3 µM
[8] = qHTS assay to test for compound auto fluorescence at 460 nm (blue) in HEK293 cells (AID 720678); conditions: blue autofluorescence 405/460 nm; series mostly up to 91.3 µM
How it was run: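 HEK293 cells (2,000/well, medium with 10% dialyzed FBS) attached 4-5 hr, then exposed to compound overnight at 37C, 5% CO2. Blue fluorescence read at 405/460 nm, with triamterene as reference fluorophore.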

[9] = qHTS assay to test for compound auto fluorescence at 590 nm (red) in HEK293 cells (AID 720679); conditions: red autofluorescence 540/590 nm; series mostly up to 91.3 µM
How it was run: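 HEK293 cells (2,000/well, 10% dialyzed FBS) attached 4-5 hr, then dosed with compound or DMSO and incubated overnight at 37C, 5% CO2. Red fluorescence read at 540/590 nm, Rose Bengal sodium as reference fluorophore.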

[10] = qHTS assay to test for compound auto fluorescence at 535 nm (green) in HEK293 cells (AID 720680); conditions: green autofluorescence 485/535 nm; series mostly up to 91.3 µM
[11] = qHTS assay to test for compound auto fluorescence at 460 nm (blue) in HEK293 cell free culture (AID 720681); conditions: cell-free medium, autofluorescence 405/460 nm (blue); series mostly up to 91.3 µM
How it was run: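 Compounds were added to cell-free DMEM with 10% FBS and fluorescence read directly. The blue channel used 405 nm excitation and 460 nm emission, with triamterene as the reference fluorophore.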

[12] = qHTS assay to test for compound auto fluorescence at 535 nm (green) in HEK293 cell free culture (AID 720682); conditions: cell-free medium, green autofluorescence 485/535 nm, hits give high values; series mostly up to 91.3 µM
How it was run: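 DMEM + 10% FBS, cell-free; cpd or DMSO pinned in; Ex485/Em535 read; output as fluorescein-equivalent signal.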

[13] = qHTS assay to test for compound auto fluorescence at 590 nm (red) in HEK293 cell free culture (AID 720683); conditions: cell-free medium autofluorescence, Ex540/Em590 red; series mostly up to 91.3 µM
How it was run: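 Cell-free wells of DMEM with 10% FBS received compound, and intrinsic fluorescence was read at excitation/emission 540/590 nm. Values expressed as equivalence to Rose Bengal sodium.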

[14] = qHTS assay to test for compound auto fluorescence at 590 nm (red) in HepG2 cell free culture (AID 720684); conditions: cell-free medium autofluorescence, red 540/590 nm; series mostly up to 91.3 µM
How it was run: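 Compounds are added to culture medium (MEM, 10% FBS) lacking cells, then fluorescence is read at excitation 540 nm, emission 590 nm, with Rose Bengal sodium as the equivalency standard.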

[15] = qHTS assay to test for compound auto fluorescence at 460 nm (blue) in HepG2 cell free culture (AID 720685); conditions: Cell-free culture medium, blue autofluorescence 405/460 nm; series mostly up to 91.3 µM
How it was run: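 Compound (23 nL) or DMSO pinned into cell-free MEM with 10% FBS; blue fluorescence read at 405/460 nm excitation/emission, expressed as auto-fluorescence equivalency to triamterene.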

[16] = qHTS assay to test for compound auto fluorescence at 535 nm (green) in HepG2 cell free culture (AID 720686); conditions: Cell-free medium, green autofluorescence 485/535 nm; series mostly up to 91.3 µM
[17] = qHTS assay to test for compound auto fluorescence at 460 nm (blue) in HepG2 cells (AID 720687); conditions: autofluorescence 405/460 nm, 1 h; series mostly up to 91.3 µM
How it was run: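 HepG2 cells in MEM with 10% FBS, attached overnight at 37 C, were exposed to compound or DMSO for 1 hr at 37 C, 5% CO2. Blue fluorescence was read at 405/460 nm, with triamterene as reference fluorophore.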

[18] = molecular target: Glucocorticoid receptor (Homo sapiens) (UniProt P04150); experiment: qHTS assay to identify small molecule agonists of the glucocorticoid receptor (GR) signaling pathway (AID 720691; active = well fitted activation curve with a large enough effect in the signal ratio in the repeat runs, not every such curve was filed as active; the % refers to the signal ratio); conditions: GR-bla HeLa, beta-lactamase reporter ratio, 18 h; series mostly up to 62.4 µM
How it was run: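 GR-bla HeLa cells carrying a GRE-driven beta-lactamase reporter, exposed to compounds for 18 h at 37 C. Reporter activation read as fluorescence after 2 h with LiveBLAzer B/G FRET substrate at room temperature.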

[19] = molecular target: Glucocorticoid receptor (Homo sapiens) (UniProt P04150); experiment: qHTS assay to identify small molecule antagonists of the glucocorticoid receptor (GR) signaling pathway (AID 720692; active = well fitted inhibition curve with a large enough effect in the signal ratio in the repeat runs, not every such curve was filed as active; the % refers to the signal ratio); conditions: GR-bla HeLa, beta-lactamase FRET ratio, dexamethasone-stimulated, 18 h; series mostly up to 58.5 µM
How it was run: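 GR-bla HeLa cells carrying a GRE-driven beta-lactamase reporter received compound after 4 h plating, then dexamethasone (5 nM final). After 18 h at 37C, the FRET substrate was loaded for 2 h at room temperature and fluorescence read.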

[20] = qHTS assay for small molecule agonists of the p53 signaling pathway (AID 651631; calls by dose curve; also: nearly all actives have a fitted effect of over 15% in size; also: potency is read from the fitted curve at half-maximal effect); conditions: HCT-116 p53RE-bla reporter, beta-lactamase FRET ratio, 16 h; series mostly up to 73.3 µM
How it was run: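 Testing took place in human colorectal HCT-116 cells with stable p53RE-driven beta-lactamase. After 16 h of compound exposure at 37 °C, a FRET substrate was added and fluorescence recorded 2 h later.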

Measured: Potency

Chain of Glucocorticoid receptor (Homo sapiens) (P04150 whole entry, looked up): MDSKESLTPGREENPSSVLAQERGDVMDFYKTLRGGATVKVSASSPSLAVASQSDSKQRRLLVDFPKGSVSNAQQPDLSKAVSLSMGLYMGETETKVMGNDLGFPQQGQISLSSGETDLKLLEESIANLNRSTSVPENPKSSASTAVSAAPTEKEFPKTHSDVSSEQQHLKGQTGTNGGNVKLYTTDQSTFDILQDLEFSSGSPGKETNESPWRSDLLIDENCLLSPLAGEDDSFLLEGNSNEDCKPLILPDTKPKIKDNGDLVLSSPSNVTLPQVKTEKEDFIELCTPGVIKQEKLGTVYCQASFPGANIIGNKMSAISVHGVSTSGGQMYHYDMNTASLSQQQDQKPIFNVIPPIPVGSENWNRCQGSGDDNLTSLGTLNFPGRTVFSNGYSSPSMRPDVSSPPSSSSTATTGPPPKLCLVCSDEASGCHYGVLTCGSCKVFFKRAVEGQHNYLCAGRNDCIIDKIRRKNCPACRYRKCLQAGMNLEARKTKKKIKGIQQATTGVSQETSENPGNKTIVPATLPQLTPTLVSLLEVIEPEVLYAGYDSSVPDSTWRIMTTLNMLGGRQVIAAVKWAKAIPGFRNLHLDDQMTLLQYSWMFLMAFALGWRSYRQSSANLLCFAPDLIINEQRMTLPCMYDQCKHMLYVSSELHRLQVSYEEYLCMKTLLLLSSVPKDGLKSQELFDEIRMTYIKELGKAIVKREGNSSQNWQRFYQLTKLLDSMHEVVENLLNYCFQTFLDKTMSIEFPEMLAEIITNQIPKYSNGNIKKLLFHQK

CC(Cc1ccc(C(C)(C)C)cc1)CN1C[C@@H](C)O[C@@H](C)C1 (stereo partly specified)
active: [5] 61.1 µM
not listed: [20]
inactive: all other assays above

c1ccc2c(c1)OCC(C1=NCCN1)O2 (stereo unspecified)
active: [5] 27.8 µM
not listed: [18] | [19] | [20]
inactive: all other assays above

BrC(Br)Br
not listed: [1] | [5] | [14] | [19]
inactive: all other assays above

CCOC(=O)CC(=O)CCl
active: [20] 68.6 µM
not listed: [1] | [2] | [3] | [5] | [14] | [19]
inactive: all other assays above

N#CSCSC#N
active: [20] 5.57 µM and 10.8 µM | [1] 19.8 µM and 30.3 µM | [2] 62.5 µM and 60.5 µM | [5] 62.5 µM and 48.1 µM
not listed: [3] | [4] | [18] | [19]
inactive: all other assays above

Oc1ccc(C2(c3ccc(O)cc3)c3ccccc3-c3ccccc32)cc1
active: [20] 61.1 µM | [2] 172 nM
not listed: [3] | [4] | [5] | [16] | [18] | [19]
inactive: all other assays above

c1ccc(OCC2CO2)cc1 (stereo unspecified)
not listed: [1] | [3] | [5] | [6] | [15]
inactive: all other assays above
